For 36 compounds, outcome and AC50 results are on record in PubChem BioAssay (EPA / NIEHS).

SMILES strings stand for the structures. Results filed as inconclusive are left out. Activity calls are given as the source filed them. The calls were made as follows: active = hit-call score of the fitted dose curve at least 0.9, where 1 is the maximum; inconclusive = response in the unintended direction; inactive = score below 0.9.

A word on the AC50: it is the concentration at which the activity in the assay is half-maximal.

One test concerns the target Cellular tumor antigen p53 (Homo sapiens) (UniProt P04637). Kind of test: TOX21_p53_BLA_p2_ratio: Tox21 HCT-116 p53 Agonism Beta-lactamase Assay, Ratio, Phase 2 (AID 2283592). Summed up:
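HCT-116 cells with p53-responsive beta-lactamase reporter, 4000 cells/well, preincubated 5 h, then compound in DMSO (217-fold dilution) for 16 h at 37C. CCF4-AM substrate 2 h at room temperature; 460/530 nm emission ratio fitted upward versus DMSO.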
Take `CC(N)CN` (stereo unspecified): the outcome was inactive.
The same measure, in the same setting: for `CCN1CCCC1CNC(=O)c1cc(S(N)(=O)=O)ccc1OC` (stereo unspecified) the value was “inactive”.
On the same count and under the same terms, the entry for `CS(=O)(=O)CCNCc1ccc(-c2ccc3ncnc(Nc4ccc(OCc5cccc(F)c5)c(Cl)c4)c3c2)o1` is “inactive”; for `Cc1scc2c1N(C(=O)CN1CCN(C)CC1)c1ccccc1NC2=O` it is “inactive”.
Consider `CC(C)C(=O)OCC(C)(C)C(O)C(C)C` (stereo unspecified), for which the result was inactive.
The same measure, in the same setting: the entry for `O=C1CCCC(=O)C1` is “inactive”; for `CN1CCN(C2=Nc3ccccc3Sc3ccc(Cl)cc32)CC1` it is “inactive”; for `CCCCCCOC(=O)c1cccnc1` it is “inactive”.
Turning to `CCCCCCCC/C=C\CCCCCCCC(=O)OCCCC`, the result was inactive.
`CC(=O)OCC1=C(C(=O)O)N2C(=O)[C@@H](NC(=O)Cc3ccccc3)[C@H]2SC1`: the result was inactive.
With `O=C1c2ccccc2C(=O)N1CO`, the result was inactive.
Consider `CCN1C(=O)c2ccccc2C1Nc1ccc(OCCN2CCCCC2)cc1` (stereo unspecified), for which the outcome was inactive.
Same read-out and setting: for `COC(=O)CC[C@H](N)C(=O)O` the value was “inactive”; for `CCN(CCO)CCCC(C)Nc1ccnc2cc(Cl)ccc12` (stereo unspecified), “inactive”; for `CC1(C)O[C@@H]2C[C@H]3[C@@H]4CCC5=CC(=O)CC[C@]5(C)[C@@]4(F)[C@@H](O)C[C@]3(C)[C@]2(C(=O)CCl)O1`, “inactive”.
Turning to `N[C@@H](C(=O)N[C@@H]1C(=O)N2C(C(=O)O)=C(Cl)CC[C@H]12)c1ccccc1`, the outcome was inactive.

Tested on in another test: not listed separately
In words: TOX21_p53_BLA_p3_viability: Viability Assessment in the Tox21 HCT-116 p53 Agonism Beta-lactamase Assay, Phase 3 (AID 2283593).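 Also: cells exposed to compound for 16 h before reading.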 Summed up: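 Cellular ATP was quantified by CellTiter-Glo luminescence, read after 30 min at room temperature. Beforehand, HCT116 cells (4000/well) received compound 5 h post-seeding, 217-fold diluted from DMSO, then incubated 16 h at 37C.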
`CN(C)CCC(O)(c1ccccc1)c1ccccc1Cl` (stereo unspecified): the outcome was inactive.
Same read-out and setting: for `C=CCCCCCC` the value was “inactive”; for `CC(C)(C)NSc1nc2ccccc2s1`, “inactive”; for `CN[C@@H]1CCc2[nH]c3ccc(C(N)=O)cc3c2C1`, “inactive”.
On the same count and under the same terms, for `C[C@@H](c1ncncc1F)[C@](O)(Cn1cncn1)c1ccc(F)cc1F` the value was “inactive”.
Take `O=C(Oc1ccccc1C(=O)O)c1ccccc1O`: the compound was called inactive.
On the same count and under the same terms, for `CCC(C=O)CC` the value was “inactive”; for `Cc1cc(N)c(S(=O)(=O)O)cc1Cl`, “inactive”; for `CC1(C)S[C@@H]2[C@H](NC(=O)[C@@H](NC(=O)N3CCNC3=O)c3ccccc3)C(=O)N2[C@H]1C(=O)O`, “inactive”.
Same read-out and setting: the entry for `O=C(c1ccc(Cl)cc1)c1ccc(Cl)cc1` is “inactive”; for `FC(F)(F)c1ccccc1-n1ccnc1` it is “inactive”; for `CCN(CC)CC(=O)Nc1c(C)cccc1C` it is “inactive”.
Same read-out and setting: for `NC(CO)C(=O)NNCc1ccc(O)c(O)c1O` (stereo unspecified) the value was “inactive”.
For the compound `CN1CCN(c2cc3c(cc2F)c(=O)c(C(=O)O)cn3-c2ccc(F)cc2)CC1`, the call was inactive.
For `CC(C)c1ccccc1C(C)C`, the compound was called inactive.
The same measure, in the same setting: for `CC/C(=C(/CC)c1ccc(OP(=O)(O)O)cc1)c1ccc(OP(=O)(O)O)cc1` the value was “inactive”; for `Cc1cccc(C)c1NC(=O)NC1=CCCN1C`, “inactive”.
Same read-out and setting: for `CC(C)(C)c1nnc(NS(=O)(=O)c2ccccc2)s1` the value was “inactive”; for `COc1cc(C(=O)N2CCCCCCC2)cc(OC)c1OC`, “inactive”.
With `Nc1cccc2c(=O)[nH][nH]c(=O)c12`, the result was inactive.
On the same count and under the same terms, for `CC(N)CN` (stereo unspecified) the value was “inactive”.
In the case of `CCN1CCCC1CNC(=O)c1cc(S(N)(=O)=O)ccc1OC` (stereo unspecified), the outcome was inactive.
On the same count and under the same terms, for `CS(=O)(=O)CCNCc1ccc(-c2ccc3ncnc(Nc4ccc(OCc5cccc(F)c5)c(Cl)c4)c3c2)o1` the value was “inactive”; for `Cc1scc2c1N(C(=O)CN1CCN(C)CC1)c1ccccc1NC2=O`, “inactive”.
Same read-out and setting: the entry for `CC(C)C(=O)OCC(C)(C)C(O)C(C)C` (stereo unspecified) is “inactive”; for `CCCCCCOC(=O)c1cccnc1` it is “inactive”.
Same read-out and setting: for `CCCCCCCC/C=C\CCCCCCCC(=O)OCCCC` the value was “inactive”.
Turning to `CC(=O)OCC1=C(C(=O)O)N2C(=O)[C@@H](NC(=O)Cc3ccccc3)[C@H]2SC1`, the result was inactive.
Turning to `O=C1c2ccccc2C(=O)N1CO`, the result was inactive.
Turning to `CCN1C(=O)c2ccccc2C1Nc1ccc(OCCN2CCCCC2)cc1` (stereo unspecified), the call was inactive.
Still for that read-out and setting: the entry for `COC(=O)CC[C@H](N)C(=O)O` is “inactive”; for `CCN(CCO)CCCC(C)Nc1ccnc2cc(Cl)ccc12` (stereo unspecified) it is “inactive”.
On the same count and under the same terms, the entry for `CC1(C)O[C@@H]2C[C@H]3[C@@H]4CCC5=CC(=O)CC[C@]5(C)[C@@]4(F)[C@@H](O)C[C@]3(C)[C@]2(C(=O)CCl)O1` is “inactive”; for `N[C@@H](C(=O)N[C@@H]1C(=O)N2C(C(=O)O)=C(Cl)CC[C@H]12)c1ccccc1` it is “inactive”.

Tested on in the next test: not listed separately
In words: TOX21_p53_BLA_p4_viability: Viability Assessment in the Tox21 HCT-116 p53 Agonism Beta-lactamase Assay, Phase 4 (AID 2283597).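 Also: hits lower the luminescence signal meaning cytotoxicity.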 Summed up:
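HCT-116 p53-bla cells, 4000/well, dosed after 5 h attachment and incubated 16 h at 37 °C, 5% CO2. Viability from CellTiter-Glo ATP luminescence after 30 min at room temperature, taken after the beta-lactamase read; loss of signal indicates cytotoxicity.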
Consider `CC(C)(C)NSc1nc2ccccc2s1`, for which the result was inactive.
For `C[C@@H](c1ncncc1F)[C@](O)(Cn1cncn1)c1ccc(F)cc1F`, the call was inactive.
Same read-out and setting: the entry for `O=C(Oc1ccccc1C(=O)O)c1ccccc1O` is “inactive”; for `O=C(c1ccc(Cl)cc1)c1ccc(Cl)cc1` it is “inactive”.
In the case of `Cc1cccc(C)c1NC(=O)NC1=CCCN1C`, the outcome was inactive.
In the case of `COc1cc(C(=O)N2CCCCCCC2)cc(OC)c1OC`, the call was inactive.
`CC(=O)OCC1=C(C(=O)O)N2C(=O)[C@@H](NC(=O)Cc3ccccc3)[C@H]2SC1`: the call was inactive.
Turning to `CC1(C)O[C@@H]2C[C@H]3[C@@H]4CCC5=CC(=O)CC[C@]5(C)[C@@]4(F)[C@@H](O)C[C@]3(C)[C@]2(C(=O)CCl)O1`, the compound was called inactive.

The next test deals with Cellular tumor antigen p53 (Homo sapiens) (UniProt P04637). In words: TOX21_p53_BLA_p5_ratio: Tox21 HCT-116 p53 Agonism Beta-lactamase Assay, Ratio, Phase 5 (AID 2283599). Summed up: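 Beta-lactamase reporter ratio (blue 460 nm over green 530 nm, 405 nm excitation) after 2 h CCF4-AM loading, in HCT-116 cells exposed 16 h at 37 C to compounds pinned at 217-fold dilution. Increases relative to DMSO baseline scored.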
Chain of Cellular tumor antigen p53 (Homo sapiens) (P04637 whole entry, looked up): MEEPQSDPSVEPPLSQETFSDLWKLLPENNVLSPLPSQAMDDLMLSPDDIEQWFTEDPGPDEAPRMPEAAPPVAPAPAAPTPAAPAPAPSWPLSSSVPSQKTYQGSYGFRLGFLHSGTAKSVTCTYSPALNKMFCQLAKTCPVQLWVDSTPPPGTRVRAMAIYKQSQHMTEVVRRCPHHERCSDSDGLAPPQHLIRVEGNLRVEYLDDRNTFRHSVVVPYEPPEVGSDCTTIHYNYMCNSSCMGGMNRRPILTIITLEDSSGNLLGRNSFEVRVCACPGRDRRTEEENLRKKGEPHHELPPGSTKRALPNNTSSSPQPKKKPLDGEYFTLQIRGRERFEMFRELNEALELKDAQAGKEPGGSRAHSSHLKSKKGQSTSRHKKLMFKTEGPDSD
Regarding `CN(C)CCC(O)(c1ccccc1)c1ccccc1Cl` (stereo unspecified), the result was inactive.
Turning to `CN[C@@H]1CCc2[nH]c3ccc(C(N)=O)cc3c2C1`, the result was inactive.
As to `CCC(C=O)CC`, the outcome was inactive.
On the same count and under the same terms, for `Cc1cc(N)c(S(=O)(=O)O)cc1Cl` the value was “inactive”; for `CC1(C)S[C@@H]2[C@H](NC(=O)[C@@H](NC(=O)N3CCNC3=O)c3ccccc3)C(=O)N2[C@H]1C(=O)O`, “inactive”; for `FC(F)(F)c1ccccc1-n1ccnc1`, “inactive”.
Still for that read-out and setting: for `CCN(CC)CC(=O)Nc1c(C)cccc1C` the value was “inactive”; for `NC(CO)C(=O)NNCc1ccc(O)c(O)c1O` (stereo unspecified), “inactive”; for `CN1CCN(c2cc3c(cc2F)c(=O)c(C(=O)O)cn3-c2ccc(F)cc2)CC1`, “inactive”.
Turning to `CC(C)c1ccccc1C(C)C`, the AC50 is 67 µM (active).
For the compound `CC/C(=C(/CC)c1ccc(OP(=O)(O)O)cc1)c1ccc(OP(=O)(O)O)cc1`, the outcome was inactive.
Same read-out and setting: the entry for `CC(C)(C)c1nnc(NS(=O)(=O)c2ccccc2)s1` is “inactive”; for `Nc1cccc2c(=O)[nH][nH]c(=O)c12` it is “inactive”.
Regarding `CC(N)CN` (stereo unspecified), the outcome was inactive.
The same measure, in the same setting: the entry for `CCN1CCCC1CNC(=O)c1cc(S(N)(=O)=O)ccc1OC` (stereo unspecified) is “inactive”.
Regarding `CS(=O)(=O)CCNCc1ccc(-c2ccc3ncnc(Nc4ccc(OCc5cccc(F)c5)c(Cl)c4)c3c2)o1`, the result was inactive.
Still for that read-out and setting: for `CC(C)C(=O)OCC(C)(C)C(O)C(C)C` (stereo unspecified) the value was “inactive”.
The same measure, in the same setting: the entry for `CCCCCCOC(=O)c1cccnc1` is “inactive”.
For `O=C1c2ccccc2C(=O)N1CO`, the outcome was inactive.
As to `CCN1C(=O)c2ccccc2C1Nc1ccc(OCCN2CCCCC2)cc1` (stereo unspecified), the outcome was inactive.
Same read-out and setting: the entry for `COC(=O)CC[C@H](N)C(=O)O` is “inactive”; for `CCN(CCO)CCCC(C)Nc1ccnc2cc(Cl)ccc12` (stereo unspecified) it is “inactive”.
On to `N[C@@H](C(=O)N[C@@H]1C(=O)N2C(C(=O)O)=C(Cl)CC[C@H]12)c1ccccc1`, for which the outcome was inactive.
